High-throughput results (PubChem BioAssay)
HP1b binding inh – HTS for Inhibitors of HP1-beta Chromodomain Interactions with Methylated Histone Tails; Chromobox protein homolog 1 (Homo sapiens), P83916; AlphaScreen HP1-beta / biotin-H3K9me3 peptide binding; Potency, µM (series often up to 114 µM), usual class: inhibitors; 0.56% of 390,000 active; AID 540317, 2011; also: nearly all actives have a fitted effect of over 70% in size
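HP1-beta protein (50 nM final) preincubated 30 min at room temperature with biotinylated H3(1-18)K9me3 peptide (50 nM) in PBS pH 7.4, 0.01% Tween-20, then compound added for 30 min. AlphaScreen streptavidin donor/nickel chelate acceptor beads (10 ug/mL final), 30 min dark, luminescence read.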
CtBP-E1A blk – qHTS Assay for Inhibitors of the CtBP/E1A Interaction; AlphaScreen GST-E1A/His-CtBP binding, 1536-well; hits give low values; activity change, % (concentration not given with the values); 0.49% of 340,000 active; in the data active = activity change below about -65%; inconclusive = mostly about -30% to -63%
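AlphaScreen with 125 nM GST-E1A and 125 nM His-CtBP (5X stocks) in Tris pH 8.0, 300 mM NaCl, BSA, Tween 20, TCEP. Compounds preincubated 2 h at 37 deg C, then glutathione donor/nickel acceptor beads added for 1 h at 37 deg C in dark.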
Six1-Eya2 blk – qHTS Assay for Inhibitors of the Six1/Eya2 Interaction. Homeobox protein SIX1 (Homo sapiens) + Protein phosphatase EYA2 (Homo sapiens), …. AlphaScreen GST-Six1/His-Eya2 binding, biochemical; hits give low values. activity change, % (concentration not given with the values). 0.56% of 360,000 active. AID 651725, 2012; in the data active = activity change below about -65%; inconclusive = mostly about -30% to -63%
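GST-Six1 + His-Eya2 (5X stock: 250/500 nM); Tris pH 8.0, 300 mM NaCl, 0.05% BSA, 0.02% Tween 20; GSH donor/Ni acceptor beads; 1 h 37 °C dark; AlphaScreen readout.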
G9a block – qHTS Assay for Inhibitors of Histone Lysine Methyltransferase G9a; G9a H3K9 monomethylation, AlphaScreen, 2 h; Potency, µM (highest dose often 102 µM), actives largely listed as inhibitors; 8.8% of 350,000 active; AID 504332, 2011; also: nearly all actives have a fitted effect of over 75% in size
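AlphaScreen read-out: biotin-H3K9 peptide (500 nM) methylation by 20 nM enzyme with 20 uM SAM, 2 h at room temperature after 15 min compound preincubation; anti-monomethyl H3K9 antibody plus donor/acceptor beads, 10 min dark.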
BAZ2B inh – qHTS Assay for Inhibitors of BAZ2B; AlphaScreen BAZ2B-H3K14Ac peptide displacement; Potency, µM (top dose mostly 114 µM), hits mostly inhibitors; 4.4% of 360,000 active; also: nearly all actives have a fitted effect of over 60% in size
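Protein-peptide AlphaScreen: BAZ2B 50 nM, b-H3K14Ac 50 nM, 1x PBS pH 7.4 + 0.01% Tween-20. Preincubation 30 min RT; cpd 30 min RT (top 110 uM); beads 20 min RT, light-protected.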
JMJD2A Tudor inh – qHTS Assay for Inhibitors of JMJD2A-Tudor Domain; Lysine-specific demethylase 4A (Homo sapiens), O75164; Potency, µM (top dose mostly 114 µM), usual class: inhibitors; 4.4% of 390,000 active; AlphaScreen JMJD2A-Tudor / H3K4me3 peptide binding; also: nearly all actives have a fitted effect of over 50% in size
Hits are given with their value; i = inactive; ? = inconclusive; nt = no result shown; [ ] = dose if it differs, or a comment. A selection: hits, their analogues and other compounds. The true share with any hit is near 10%. Unless noted, calls follow the shape of the dose curve; as a rule, active = well fitted inhibition curve with a large enough effect; inconclusive = small, poorly fitted or top-dose-only effect; inactive = no such curve, though single readings can be large or run the other way.

SMILES	HP1b binding inh	CtBP-E1A blk	Six1-Eya2 blk	G9a block	BAZ2B inh	JMJD2A Tudor inh
CC1Cc2ccccc2N1C(=O)COC(=O)c1ccco1 (configuration not stated)	nt	i	i	nt	nt	nt
O=C(CNC(=O)c1ccco1)Nc1ccc(N2CCCCCC2)cc1	i	i	i	?	?	?
CCN(CC)c1ccc(N=Cc2ccccc2[N+](=O)[O-])cc1	8.91µM	i	-79.9	8.91µM	3.16µM	8.91µM
COc1ccc(C(=O)c2coc3ccc(O)c(CN4CCCCC4)c23)cc1	i	i	i	25µM	i	i
CN1/C(=C\C(=S)NC(=O)c2ccccc2Cl)C(C)(C)c2ccccc21	25.1µM	i	?	35.5µM	11.2µM	25.1µM
O=C(CSc1cccc2cccnc12)N/N=C/c1ccncc1	i	nt	i	i	i	i
COc1ccc(CCC(=O)Nc2ccc(C)c(S(=O)(=O)N(C)C)c2)cc1OC	i	i	i	i	i	i
Cc1ccccc1NC(=O)C1CCN(S(=O)(=O)c2ccccc2)CC1	i	nt	nt	i	i	i
Cc1ccc(C(=O)NCC(c2cccnc2)N2CCc3ccccc3C2)cc1C (configuration not stated)	i	nt	nt	?	12.6µM	?
COCCn1c(SCCCc2ccccc2)nc2c1c(=O)[nH]c(=O)n2C	i	i	i	50.1µM	i	i
O=C(c1ccco1)N1CCN(Cc2ccccc2F)CC1	?	i	i	28.2µM	?	28.2µM
CCN(CC)CCCN=C1N[C@@H](c2cccc(C(F)(F)F)c2)C(C(=O)OC)=C(C)N1CC	i	i	i	nt	nt	25µM
Cn1c(-c2ccc(F)cc2)cnc1SCC(=O)Nc1ccccc1N1CCOCC1	i	i	i	45µM	?	i
COc1ccc(OC)c(NC(=O)N2CCN(S(=O)(=O)c3ccc4c(ccn4C)c3)CC2)c1	i	nt	nt	i	?	?
O=[N+]([O-])c1ccc2nc(SCc3cn4cccnc4n3)[nH]c2c1	i	nt	i	?	i	i
COc1cccc2cc3c(=O)n(-c4ccccc4)nc-3oc12	i	i	i	?	?	45µM
CCOC(=O)c1c(CSc2ccccc2)n(C)c2cc(Br)c(O)c(CN(C)C)c12	?	i	i	40µM	?	?
Cc1cccc(N2CCN(C(=O)C3CCN(C(=O)c4cc5sccc5n4C)CC3)CC2)c1C	i	nt	nt	?	22.4µM	?
Cc1ccc(C)n1-c1sc2c(c1C#N)CCCC2	i	i	i	i	i	i
Oc1cccc2ccc(Nc3ccccn3)nc12	i	-100	-91	?	5µM	18µM
COc1ccc(OC)c(-c2cc(C3CCN(c4cc(Cl)nc(N)n4)CC3)[nH]n2)c1	i	i	i	?	?	?
CC(C)Cn1c(=O)c2sccc2n2c(CCCC(=O)NCC(C)c3ccccc3)nnc12 (configuration not stated)	i	nt	nt	i	i	i
CC(C)(C)c1ccc(OCC(=O)NNC(=S)NC(=O)c2ccccc2[N+](=O)[O-])c(Br)c1	?	i	i	44.7µM	i	?
c1ccc(Nc2ccccc2Nc2ccccn2)nc1	i	i	i	?	i	i
C=CCOc1c(Cl)cc(CNCCC)cc1Cl	i	i	i	?	i	i
COc1cccc(NS(=O)(=O)c2ccc3c(c2)C2C=CCC2C(c2ccc(C(=O)O)cc2)N3)c1 (configuration not stated)	?	i	?	7.9µM	45µM	45µM
COc1ccc(C2Nc3ccccc3-c3nnc(SC)nc3O2)cc1C (configuration not stated)	i	nt	nt	i	i	i
CCOc1ccc2ncc(S(=O)(=O)c3ccccc3)c(N3CCN(c4ccc(OC)cc4)CC3)c2c1	?	i	i	?	10µM	?
CC1(C)CC(=O)C(C=NCCN2CCN(C3CC(=O)N(c4cccc(Br)c4)C3=O)CC2)=C(O)C1 (configuration not stated)	i	i	i	71µM	i	i
